Screening data: PubChem BioAssay, several laboratories
Shown are actives, neighbours in structure and some others; about 5.1% of the full set was active somewhere.
RAM inhibit: inhibitors of the yeast RAM network, primary screen, dse1pr::URA3 reporter, 5-FOA selection | S. cerevisiae dse1pr::URA3 reporter, 5-FOA growth OD615, 2 d; analog-sensitive cbk1-as2 kinase mutant strain | inhibition, % at 50 µM | 190,000 compounds, 1.8% hits | AID 868, 2007;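 active means inhibition above a set limit, 3 SD over mean compound inhibition, cut at about 8.4% in these data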;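 further: 0% = DMSO-only wells with no growth and 100% = 10 µM 1-NA-PP1 full growth; inhibition rescues growth on 5-FOA so higher OD means more RAM inhibition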
S1P3 antagonist: S1P3 receptor antagonists, primary screen, cell-based; Sphingosine 1-phosphate receptor 3 (Homo sapiens), Q99500; CHO S1P3 NFAT-BLA reporter, FRET fluorescence, antagonist mode; inhibition, % at 4.98 µM; 170,000 compounds, 0.27% hits; AID 485, 2006;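 active means inhibition above the plate cutoff, the mean inhibition of test wells on that plate plus 3 SD, cut at about 28% in these data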;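 further: cells challenged with S1P at its EC80 of 0.8 µM; blue over green emission ratio from cleaved BLA substrate after 4 h stimulation; 0% = S1P-stimulated wells and 100% = unstimulated DMSO-only wells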
Target sequence (Q99500 whole entry, looked up): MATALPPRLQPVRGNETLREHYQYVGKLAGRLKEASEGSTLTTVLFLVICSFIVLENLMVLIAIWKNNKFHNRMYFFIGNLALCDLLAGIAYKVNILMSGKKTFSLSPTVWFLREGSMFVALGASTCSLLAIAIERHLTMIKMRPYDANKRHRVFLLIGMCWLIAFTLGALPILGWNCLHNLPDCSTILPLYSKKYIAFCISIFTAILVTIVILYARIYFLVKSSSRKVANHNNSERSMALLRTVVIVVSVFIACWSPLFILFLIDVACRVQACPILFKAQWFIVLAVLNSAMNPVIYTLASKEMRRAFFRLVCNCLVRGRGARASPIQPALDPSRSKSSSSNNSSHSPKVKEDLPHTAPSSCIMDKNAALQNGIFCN
S1P4 ag: S1P4 receptor agonists, primary screen, cell-based; Sphingosine 1-phosphate receptor 4 (Homo sapiens), O95977; S1P4-expressing cell line, agonist reporter assay; activation, % at 4.98 µM; 220,000 compounds, 0.35% hits; in the data active means activation above about 11%;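 further: 0% = DMSO vehicle and 100% = reference agonist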
KCC2 mod: KCC2 cotransporter modulators, thallium flux, primary screen, cell-based, HEK293 KCC2, FluoZin-2 fluorescence, MLSMR; 190,000 compounds, 2.2% hits; Solute carrier family 12 member 5 (Homo sapiens), Q9H2X9; KCC2 cells, thallium flux FluoZin-2 fluorescence; B-score of Tl+ flux slope (higher = more flux/activation; lower = inhibition) at 10 µM;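 active means thallium flux slope and its plate-corrected score both differing from the plate sample mean at a set confidence after two filtering rounds, in either direction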;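 further: slope of fluorescence scaled to starting intensity during 10 to 20 s after thallium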
ROMK mod: ROMK potassium channel modulators, primary screen, cell-based, thallium flux, MLSMR library; ATP-sensitive inward rectifier potassium channel 1 (Homo sapiens), P48048; Tet-inducible ROMK, thallium flux fluorescence; actives lie on both sides; B-score at 10 µM; 130,000 compounds, 2% hits;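 active means signal ratio slope over the read window, or its plate-corrected B-score, at least 3 SD from the plate mean, either direction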;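 further: B-score of the F/F0 ratio slope over 7 to 12 s after thallium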
S1P4 antagonist: S1P4 receptor antagonists, primary screen, cell-based | Sphingosine 1-phosphate receptor 4 (Homo sapiens), O95977 | S1P4-expressing cells, antagonist mode, reporter read-out | inhibition, % at 4.98 µM | 220,000 compounds, 0.26% hits | AID 1510, 2009; in the data active means inhibition above about 29%;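 further: 0% = wells stimulated with agonist and 100% = vehicle wells without agonist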
* hit, by the source's call; nt = no result shown.

SMILES	RAM inhibit	S1P3 antagonist	S1P4 ag	KCC2 mod	ROMK mod	S1P4 antagonist
CCCCN1C(=S)SC(C)(C)C1/[N+]([O-])=C/c1ccc(S(=O)(=O)NC)cc1 (centres undefined)	nt	0	1	0.011	0.025	2
Cc1ccc(CNC(=O)C(=O)NCC2OCCN2C(=O)c2cccs2)cc1 (centres undefined)	9.5*	-13	1	-0.16	nt	-6
CC(C)CNC(=O)c1cccc(NC(=O)CSc2ccc(Cl)cc2)c1	9.8*	-3	1	-1.4	-1.9	-4
Cc1ccc(C2CC(C(F)(F)F)n3nc(C(=O)Nc4c(C)n(C)n(-c5ccccc5)c4=O)cc3N2)cc1 (centres undefined)	9.9*	-49	1	0.76	0.056	-5
O=[N+]([O-])c1ccc(NCCCNS(=O)(=O)c2ccc(Cl)cc2)c(Cl)c1	10*	nt	-1	0.51	nt	4
CC(C)C1C(C#N)=C(N)Oc2n[nH]c(-c3cccs3)c21 (centres undefined)	2	-8	1	-2.9	nt	-9
COc1ccc(/C=C(/C(=O)NCc2ccccc2)c2ccccc2)cc1	11*	-1	-1	-3.2	-2.7	-7
CC1(C)CC(=O)C/C(=N/NC(=O)c2ccc(-c3ccccc3)cc2)C1	2	-3	1	-4.7*	-0.05	1
COC(=O)c1cc(OC)c(OC)cc1NC(=O)c1cc(C)on1	nt	22	-1	-0.36	nt	-20
Cc1nnc(SCc2cc(=O)[nH]c(/N=C(\N)Nc3ccccc3Sc3ccccc3)n2)s1	9.0*	9	3	-0.29	0.026	2
CC(Cc1ccccc1)NC(=O)/C=C/c1ccc([N+](=O)[O-])cc1 (centres undefined)	2	14	-3	-3.1	-0.76	-6
Cc1cnn(Cc2cccnc2)c1N	nt	-14	-1	nt	nt	0
COc1ccc(S(=O)(=O)Nc2ccccc2OC)cc1NC(=O)c1cc2ccccc2oc1=O	2	-36	-1	0.085	nt	-4
CC12CC3CC(C)(C1)CC(C(=O)NC(=S)N1CCCCC1)(C3)C2	0	nt	1	10*	-1.2	16
O=c1c2c3c(sc2n2cnnc2n1CCc1ccccc1)CCCC3	8.9*	21	2	nt	-0.53	-5
CCCCNC(=S)NNC(=O)c1ccco1	1	nt	1	0.41	nt	16
COc1ccccc1N1CCN(c2nc(-c3ccccc3)cc(C(F)(F)F)n2)CC1	2	nt	1	nt	-0.42	-12
O=[N+]([O-])c1cccnc1N1CCN(c2ccc(F)cc2)CC1	0	-3	0	-0.34	0.81	14
Cc1cc(O)c(C(C)C)cc1C1(c2cc(C(C)C)c(O)cc2C)OC(=O)c2ccccc21	nt	6	-1	0.17	nt	7
Nc1nc(-c2ccccc2)c(N=Nc2ccccc2Cl)s1	9.2*	1	3	-1.1	-0.97	-11
Cc1ccc(C2=NNC3(CCOC(C)(C)C3)S2)cc1 (centres undefined)	0	-16	0	25*	2.5*	-1
CCOC(=O)c1cc2sc(C)cc2n1CC(=O)N(CC)CC	0	nt	-1	0.045	nt	7
COc1cc(OC)cc(-c2nc(-c3cccs3)no2)c1	9.8*	-17	2	0.31	0.87	-12
CC1CN(c2oc(-c3cccs3)nc2C#N)CC(C)O1 (centres undefined)	2	nt	2	0.85	0.63	-5
